This note sets out measurements from PubChem BioAssay (NCATS).

Records with an inconclusive call do not appear. The source made the active and inactive calls. The call rests on the fitted dose curve; in most records, active means well fitted inhibition curve with a large enough effect; inconclusive means small, poorly fitted or top-dose-only effect; inactive means flat fitted curve, though single readings scatter.
On the % scale 0 is the no-effect control and ±100 the full control effect; potency means the concentration at half of the fitted maximal effect.

This assay concerns WaGa. Briefly: qHTS assay to identify novel small-molecules to repurpose for Merkel cell carcinoma treatment (AID 1296009). Further: nearly all actives have a fitted effect of over 60% in size. The note with it: MCC and control cell lines, CellTiter-Glo viability, 72 h; series mostly up to 46 µM. The gist of the method:
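Viability readout: ATP luminescence (CellTiter-Glo) after 72 hr drug exposure at 37 degree celsius. Dose-response format was 8 points for NPC and 11 points for MIPE; data normalized to in-plate controls.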
Background: Quantitative high-throughput screening tests each substance at several concentrations.
For the molecule `O=C(C=Cc1cccnc1)NCCCCC1CCN(C(=O)c2ccccc2)CC1`, the Potency was 16.6 nM (active).

In the case of `O=C(O)c1ccc2cc(-c3ccc(O)c(C45CC6CC(CC(C6)C4)C5)c3)ccc2c1`, the Potency is 2350 nM (active).

Take `CCN(CC)CCCCNc1ncc2cc(-c3cc(OC)cc(OC)c3)c(NC(=O)NC(C)(C)C)nc2n1`: the Potency result was “inactive”.

Regarding `C[C@@]12O[C@@H](C[C@]1(O)CO)n1c3ccccc3c3c4c(c5c6ccccc6n2c5c31)CNC4=O`, the Potency was 833 nM (active).

For the molecule `CC(C)(C)NC(=O)[C@H]1CN(Cc2cccnc2)CCN1C[C@@H](O)C[C@@H](Cc1ccccc1)C(=O)N[C@H]1c2ccccc2C[C@H]1O`, the Potency entry is “inactive”.

As to `CC[C@H](CO)Nc1nc(NCc2ccccc2)c2ncn(C(C)C)c2n1`, the Potency entry is “inactive”.

Turning to `Cc1ccc(S(=O)(=O)Nc2cc(Cl)ccc2C(=O)Nc2nc(-c3ccccc3)cs2)cc1`, the Potency result is “inactive”.

For the molecule `COc1cc(C(C)C)c2c(c1)S(=O)(=O)N(COc1cc(=O)n3cccc(OCCN4CCCCC4)c3n1)C2=O`, the Potency entry is “inactive”.

Turning to `CCCCc1nc2cc(C=CC(=O)NO)ccc2n1CCN(CC)CC`, the Potency is 372 nM (active).

As to `COc1ccc(CC2c3cc(OC)c(OC)cc3CC[N+]2(C)CCC(=O)OCCCCCOC(=O)CC[N+]2(C)CCc3cc(OC)c(OC)cc3C2Cc2ccc(OC)c(OC)c2)cc1OC` (stereo unspecified), the activity change, negative = cytotoxicity is -8.88% [at 9.22 µM] (inactive).

As to `Cn1cncc1[C@@](N)(c1ccc(Cl)cc1)c1ccc2c(c1)c(-c1cccc(Cl)c1)cc(=O)n2C`, the Potency is 935 nM (active).

Take `C[C@H]1C[C@@H]2[C@@H]([C@@H](O)C[C@@]3(C)[C@H]2CC[C@]3(O)C(=O)CO)[C@@]2(C)C=CC(=O)C=C12`: the Potency entry was “inactive”.

Turning to `CC(C)C[C@H](NC(=O)CNC(=O)c1cc(Cl)ccc1Cl)B(O)O`, the Potency was 296 nM (active).

With `CN1CCN(c2cc(C(=O)Nc3ccc4c(c3)-c3c(c(C(N)=O)nn3-c3ccc(F)cc3)CC4)c(Cl)cn2)CC1`, the Potency entry is “inactive”.

Consider `CC(=O)OCC(=O)[C@@]1(O)[C@H](C)C[C@H]2[C@@H]3C=C(C)C4=Cc5c(cnn5-c5ccccc5)C[C@]4(C)[C@@H]3[C@@H](O)C[C@@]21C`, for which the Potency entry is “inactive”.

For `Nc1nc(-c2nn(Cc3ccccc3F)c3ncccc23)nc(N)c1N1CCOCC1`, the Potency result was “inactive”.

On to `CC(=O)OCCN1C(=O)c2c(C)nc3ccc(S(=O)(=O)N4CCOCC4)cc3c2C1=O`, for which the Potency result was “inactive”.

In the case of `C=C1C(=CC=C2CCCC3(C)[C@@H]([C@H](C)C=CC=CC(O)(CC)CC)CC[C@@H]23)C[C@@H](O)C[C@@H]1O` (stereo partly specified), the Potency is 11800 nM (active).

As for `COc1cc(OC2CCN(C)CC2)ccc1Nc1ncc2c(n1)n(C1CCCC1)c(=O)n2C`, the Potency was 23500 nM (active).

For `CC(C)[C@H](C(=O)Nc1ccc(C(=O)NO)cc1)c1ccccc1`, the Potency is 662 nM (active).

Regarding `CC1=C(CO)C(=O)O[C@@H]([C@@H](C)[C@H]2CC[C@H]3[C@@H]4C[C@H]5O[C@]56[C@@H](O)C=CC(=O)[C@]6(C)[C@@H]4CC[C@]23C)C1`, the Potency is 264 nM (active).

As to `Nc1ccc(C(=O)c2cc3c(ccc4ccccc43)[nH]2)cc1`, the Potency was 8330 nM (active).

Consider `CN(c1ncccc1CNc1nc(Nc2ccc3c(c2)CC(=O)N3)ncc1C(F)(F)F)S(C)(=O)=O`, for which the Potency was 8330 nM (active).

In the case of `O=c1[nH]nc(Sc2ncc([N+](=O)[O-])s2)n1-c1ccc2c(c1)OCCO2`, the Potency was 5260 nM (active).

Take `Nc1ccc(S(=O)(=O)Nc2ncccn2)cc1`: the Potency result is “inactive”.

Regarding `Cn1c2cc(S(C)=O)sc2c2cnn(Cc3cccc(N)c3)c(=O)c21` (stereo unspecified), the Potency result was “inactive”.

`COc1cc(=C2C=c3ccccc3=N2)[nH]c1=Cc1[nH]c(C)cc1C`: the Potency is 23500 nM (active).

Take `COCCn1c2c([n+](Cc3cnccn3)c1C)C(=O)c1ccccc1C2=O`: the Potency was 13.2 nM (active).

As for `O=C(O)[C@H](Cc1c[nH]c2ccccc12)N1C(=O)c2ccccc2C1=O`, the Potency result is “inactive”.

As for `O=C(NCCS(=O)(=O)c1ccc(C(F)(F)F)cn1)c1ccc(Cl)cc1`, the Potency result was “inactive”.

As for `COc1ccc(CC2SC(=O)NC2=O)cc1C(=O)NCc1ccc(C(F)(F)F)cc1` (stereo unspecified), the Potency result is “inactive”.

In the case of `Cc1cccc(C=NNc2cc(N3CCOCC3)nc(OCCc3ccccn3)n2)c1`, the Potency result was “inactive”.

For the molecule `C=C1C(=CC=C2CCC[C@]3(C)[C@@H]([C@H](C)C=C[C@H](C)C(C)C)CC[C@@H]23)C[C@@H](O)C[C@@H]1O`, the Potency was 118 nM (active).

For the molecule `CN(C)CC=CC(=O)Nc1cc2c(Nc3ccc(F)c(Cl)c3)ncnc2cc1O[C@H]1CCOC1`, the Potency was 14800 nM (active).

Turning to `COC(=O)C[C@](O)(CCCC(C)(C)O)C(=O)O[C@@H]1C(OC)=C[C@]23CCCN2CCc2cc4c(cc2[C@H]13)OCO4`, the Potency result was “inactive”.

Consider `CC(C)(C)OC(=O)Nc1ccc(-c2cc(C(=O)NCCCCCCC(=O)NO)no2)cc1`, for which the Potency is 3320 nM (active).
